These results are taken from PubChem BioAssay (NCATS).

The structures appear in SMILES notation. Values joined by “and” are separate entries in the source; they are usually repeats but may differ in a detail not shown here. Equal entries are not always repeated. Inconclusive results are not listed. Active and inactive are the calls of the source. Unless noted, calls come from the whole dose curve; as a rule, active = well fitted curve in the direction sought with a large enough effect; inconclusive = small, poorly fitted or top-dose-only effect, or another doubt; inactive = no such curve, though single readings can be large; an effect the other way counts as inactive or inconclusive.

Experiment [1] in a line: qHTS Assay for Lipid Storage Modulators (AID 1519; calls by dose curve; for activity change, negative = inhibition: % is set by controls: 0 for no effect and ±100 for the full control effect). The settings on record: Drosophila S3 cells, BODIPY lipid droplet/cell ratio, laser cytometry, cells loaded with oleic acid; for activity change, negative = inhibition: at 57.5 µM (top of the series). In outline: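 Cells seeded at 5,000 per well were treated with compounds over a concentration series and loaded with oleic acid (400 uM, as added). Lipid droplet fluorescence (488 nm excitation, 500-530 nm channel) was read by laser-scanning cytometry and normalized to 20 uM Triacsin C.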
For orientation: In qHTS, concentration-response curves come from the screen itself.

Experiment [2] deals with DNA repair nuclease/redox regulator APEX1 (Homo sapiens) (UniProt P27695). In words: qHTS Validation Assay for Inhibitors of the Human Apurinic/apyrimidinic Endonuclease 1 (APE1) (AID 1705;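 note: TAMRA fluorescence gain over two minutes as APE1 cuts a quenched THF abasic duplex; % is set by controls: 0 for no effect and ±100 for the full control effect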). The settings on record: purified APE1 endonuclease activity, fluorescence, titration; series mostly up to 57.1 µM. In outline: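 Read-out: TAMRA fluorescence (525 nm ex, 598 nm em) from cleavage of a quenched THF abasic-site duplex, 50 nM final; activity taken as intensity change between third and first of three reads 60 s apart.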
Chain of DNA repair nuclease/redox regulator APEX1 (Homo sapiens) (P27695 whole entry, looked up): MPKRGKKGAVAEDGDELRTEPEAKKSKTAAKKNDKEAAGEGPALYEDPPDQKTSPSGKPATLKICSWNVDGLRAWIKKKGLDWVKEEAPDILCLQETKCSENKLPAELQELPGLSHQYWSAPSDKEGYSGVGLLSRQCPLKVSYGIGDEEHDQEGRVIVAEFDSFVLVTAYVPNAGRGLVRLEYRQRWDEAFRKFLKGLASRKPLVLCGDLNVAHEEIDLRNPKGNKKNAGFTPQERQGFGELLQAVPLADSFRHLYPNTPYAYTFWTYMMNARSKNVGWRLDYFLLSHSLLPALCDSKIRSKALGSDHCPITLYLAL

A short description of experiment [3]: Counterscreen for APE1 Inhibitors: Fluorescent Dye Displacement Validation Assay (AID 1707).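 Note: plate controls were ThO with dsDNA and no compound for no effect and ThO without dsDNA for full effect.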 The settings on record: fluorescent dye displacement from DNA; series mostly up to 57.1 µM. The method, boiled down:
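ThO 250 nM + dsDNA 50 nM (THF abasic site, 5'-TAMRA), Tris-HCl pH7.5/50mM NaCl/2 mM MgCl2/0.01% Tween-20; compounds pin-transferred; ex 480/em 540 nm endpoint. Neutral = no compound; no-DNA ThO wells = negative control.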
For orientation: A counterscreen serves to expose hits that act by an unwanted route or on another target.

Experiment [4] addresses Endonuclease 4 (Escherichia coli (strain K12)) (UniProt P0A6C1). In words: Counterscreen for APE1 Inhibitors: qHTS Validation Assay for Inhibitors of Endonuclease IV (AID 1708). Note: % is set by controls: 0 for no effect and ±100 for the full control effect. The settings on record: E. coli endonuclease IV, DNA cleavage fluorescence; series mostly up to 57.1 µM. The method, boiled down:
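Concentration-response counterscreen run identically to the APE1 assay: 15 min room-temperature preincubation of 2 nM enzyme with compound, reaction started with 50 nM quenched abasic DNA, progress taken from kinetic fluorescence.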

Experiment [5] in a line: qHTS for differential inhibitors of proliferation of Plasmodium falciparum line 7G8 (AID 1815).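 Note: parasite growth measured after three days of incubation; plate controls were vehicle wells for no effect and reference inhibitor wells for full effect.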 The settings on record: Plasmodium falciparum 7G8 proliferation inhibition; series mostly up to 28.7 µM.
The nature of experiment [6]: qHTS for differential inhibitors of proliferation of Plasmodium falciparum line GB4 (AID 1816).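 Note: parasite growth measured after 72 h incubation; 0% = vehicle DMSO and -100% = reference inhibitor.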 The settings on record: Potency: Plasmodium falciparum GB4 proliferation inhibition; series mostly up to 28.7 µM.
The nature of experiment [7]: qHTS for differential inhibitors of proliferation of Plasmodium falciparum line 3D7 (AID 1876).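 Note: parasite growth measured after three days of culture; 0% = vehicle wells and -100% = reference inhibitor wells.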 Conditions: P. falciparum 3D7 proliferation inhibition; series mostly up to 28.7 µM.
Experiment [8] can be described thus: qHTS for differential inhibitors of proliferation of Plasmodium falciparum line D10 (AID 1877).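 Note: parasites grown with compound for 72 h before DNA staining; plate controls were vehicle wells for no effect and reference inhibitor wells for full effect.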 The settings on record: series mostly up to 28.7 µM.
Experiment [9] in a line: qHTS for differential inhibitors of proliferation of Plasmodium falciparum line Dd2 (AID 1882).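 Note: plate controls were DMSO vehicle for no effect and 0.29 µM artemisinin for full effect; nearly all actives have a fitted effect of over 65% in size.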 Conditions: Potency: Plasmodium falciparum Dd2 proliferation inhibition; series mostly up to 28.7 µM. In outline: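 Dd2-infected erythrocytes (0.3% parasitemia, 2.5% hematocrit final) incubated with compound 72 h at 37 C, 5% CO2; lysed with saponin/Triton buffer containing SYBR Green I, incubated overnight in the dark, then read by fluorescence (485/535 nm). Normalized to 0.29 uM artemisinin and DMSO.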

Experiment [10] can be described thus: qHTS for differential inhibitors of proliferation of Plasmodium falciparum line HB3 (AID 1886).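 Note: parasites grown with compound for 72 h before SYBR Green readout; plate controls were vehicle for no effect and reference inhibitor for full effect.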 Conditions: Potency: Plasmodium falciparum HB3 proliferation inhibition; series mostly up to 28.7 µM.
Experiment [11] deals with Ferritin light chain (Equus caballus) (UniProt P02791). In words: qHTS Validation Assay for Identification of Novel General Anesthetics (AID 2323). Note: % is set by controls: 0 for no effect and ±100 for the full control effect. Conditions: horse apoferritin, anesthetic-site fluorescent probe displacement; series mostly up to 76.9 µM. The method, boiled down:
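10 uM horse-spleen apoferritin + 1-AMA (50% saturated, PBS); cpd pin-transferred, 10 min RT. Ex 380/Em 535 nm endpoint. Activity normalized between free 1-AMA and 1-AMA/apoferritin; 4-parameter Hill fit of concentration-response.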

For experiment [12], the target named is ATP-dependent DNA helicase Q1 (Homo sapiens) (UniProt P46063). The experiment can be described thus: qHTS Validation Assay for Inhibitors of RecQ-Like Dna Helicase 1 (RECQ1) (AID 2353).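 Note: plate controls were DMSO vehicle for no effect and enzyme-free control for full effect.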 The settings on record: recombinant RECQ1 helicase DNA unwinding assay; series mostly up to 25.6 µM. In outline: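 50 nM RECQ1T1 preincubated 15 min with compound in Tris pH 8.0 buffer with MgCl2, DTT, Tween-20 and 2.5 ug/ml poly(dI-dC); started with 200 nM TAMRA/BHQ-2 forked duplex and 2 mM ATP. Unwinding read as fluorescence (525/598 nm), two reads 2 h apart.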
Chain of ATP-dependent DNA helicase Q1 (Homo sapiens) (P46063 whole entry, looked up): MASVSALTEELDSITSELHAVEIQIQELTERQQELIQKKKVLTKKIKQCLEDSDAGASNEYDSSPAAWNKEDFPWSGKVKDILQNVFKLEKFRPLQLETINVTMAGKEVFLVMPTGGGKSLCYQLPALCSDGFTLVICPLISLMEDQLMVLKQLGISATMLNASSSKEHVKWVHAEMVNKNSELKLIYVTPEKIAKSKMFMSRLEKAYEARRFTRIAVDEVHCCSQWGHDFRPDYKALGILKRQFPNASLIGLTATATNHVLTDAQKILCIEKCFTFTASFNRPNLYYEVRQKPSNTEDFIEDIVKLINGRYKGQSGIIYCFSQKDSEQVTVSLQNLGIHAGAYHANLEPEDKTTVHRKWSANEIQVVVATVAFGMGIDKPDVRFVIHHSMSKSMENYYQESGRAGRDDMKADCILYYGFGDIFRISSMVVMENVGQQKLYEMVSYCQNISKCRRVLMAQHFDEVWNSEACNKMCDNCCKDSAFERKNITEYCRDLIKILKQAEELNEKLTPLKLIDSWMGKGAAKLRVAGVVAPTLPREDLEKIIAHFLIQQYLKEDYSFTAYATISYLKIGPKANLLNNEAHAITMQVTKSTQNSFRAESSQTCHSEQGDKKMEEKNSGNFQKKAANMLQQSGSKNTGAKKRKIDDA

Experiment [13] has as its target RecQ-like DNA helicase BLM (Homo sapiens) (UniProt P54132). The experiment can be described thus: qHTS Validation Assay for Inhibitors of Bloom's syndrome helicase (BLM) (AID 2364).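 Note: plate controls were DMSO vehicle for no effect and enzyme-free control for full effect.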 The settings on record: BLM helicase DNA unwinding, fluorescence, in vitro; series mostly up to 57.1 µM. The method, boiled down:
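BLM 50 nM in 25 mM Tris-HCl pH 8.0, 5 mM NaCl, 2 mM MgCl2, 1 mM DTT, 0.01% Tween-20, 2.5 ug/ml poly(dI-dC); 15 min cpd preinc, RT. Start: 200 nM forked DNA + 2 mM ATP (final). TAMRA read, 2 reads 2 h apart.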

Experiment [14] in a line: Cytometric Cell-Based qHTS for Inhibitors of the mTORC1 Signaling Pathway in MEF (Tsc2-/-, p53-/-) Cells (AID 2660).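 Note: percent of cells above a phospho-rpS6 to PI ratio cutoff in each well; plate controls were DMSO for no effect and rapamycin for full effect.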 The settings on record: mTORC1 pathway cytometry; series mostly up to 38.3 µM. In outline:
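Percent of cells positive for normalized phospho-S6 staining is reported, with the cutoff set from rapamycin (7.5 nM) versus DMSO wells. Tsc2-/-, p53-/- MEFs received compound for 24 hrs.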

Experiment [15] can be described thus: High Content Imaging Cell-Based qHTS for Inhibitors of the mTORC1 Signaling Pathway in MEF (Tsc2-/-, p53-/-) Cells (AID 2666).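 Note: percent of cells scored positive for phospho-rpS6 Ser235/236 immunostaining by imaging.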 Conditions: at 38.3 µM (top of the series). The method, boiled down: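 Read-out: % positive cells per well, with thresholds from highest- and lowest-signal wells, based on phospho-rpS6 (Ser235/236) intensity normalized to Hoechst nuclear stain. Cells: Tsc2-/-, p53-/- MEFs carrying empty vector; compound 24 hrs, 37 degree Celsius.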

For experiment [16], the target named is alpha-glucosidase (Oryza sativa, rice) (UniProt Q653V4). In words: Counterscreen for Glucocerebrosidase Inhibitors: qHTS Assay for Rice alpha-Glucosidase at pH 5.0 (AID 997).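 Note: 0% = full activity with enzyme and -100% = basal without enzyme.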 Conditions: rice alpha-glucosidase enzyme activity; series mostly up to 76.9 µM. The method, boiled down: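 Rice alpha-glucosidase (4 nM final) with 400 uM 4-methylumbelliferyl-alpha-D-glucopyranoside in citrate buffer pH 5.0, 20 min at room temperature, stopped at pH 10; fluorescence 365/440 nm, compounds 0.7 nM–77 uM, AC50 from Hill fits.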

Experiment [17] in a line: qHTS for differential inhibitors of proliferation of Plasmodium falciparum line W2 (AID 1883).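 Note: parasites grown with compound for 72 h before lysis and staining; 0% = vehicle wells and -100% = control inhibitor wells.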 The settings on record: Potency: Plasmodium falciparum W2 proliferation inhibition; series mostly up to 28.7 µM.
[18] abbreviates: measured here: cell count channel max response.
Setting [19] is: measured here: lipid channel max response.

Chain of RecQ-like DNA helicase BLM (Homo sapiens) (P54132 whole entry, looked up): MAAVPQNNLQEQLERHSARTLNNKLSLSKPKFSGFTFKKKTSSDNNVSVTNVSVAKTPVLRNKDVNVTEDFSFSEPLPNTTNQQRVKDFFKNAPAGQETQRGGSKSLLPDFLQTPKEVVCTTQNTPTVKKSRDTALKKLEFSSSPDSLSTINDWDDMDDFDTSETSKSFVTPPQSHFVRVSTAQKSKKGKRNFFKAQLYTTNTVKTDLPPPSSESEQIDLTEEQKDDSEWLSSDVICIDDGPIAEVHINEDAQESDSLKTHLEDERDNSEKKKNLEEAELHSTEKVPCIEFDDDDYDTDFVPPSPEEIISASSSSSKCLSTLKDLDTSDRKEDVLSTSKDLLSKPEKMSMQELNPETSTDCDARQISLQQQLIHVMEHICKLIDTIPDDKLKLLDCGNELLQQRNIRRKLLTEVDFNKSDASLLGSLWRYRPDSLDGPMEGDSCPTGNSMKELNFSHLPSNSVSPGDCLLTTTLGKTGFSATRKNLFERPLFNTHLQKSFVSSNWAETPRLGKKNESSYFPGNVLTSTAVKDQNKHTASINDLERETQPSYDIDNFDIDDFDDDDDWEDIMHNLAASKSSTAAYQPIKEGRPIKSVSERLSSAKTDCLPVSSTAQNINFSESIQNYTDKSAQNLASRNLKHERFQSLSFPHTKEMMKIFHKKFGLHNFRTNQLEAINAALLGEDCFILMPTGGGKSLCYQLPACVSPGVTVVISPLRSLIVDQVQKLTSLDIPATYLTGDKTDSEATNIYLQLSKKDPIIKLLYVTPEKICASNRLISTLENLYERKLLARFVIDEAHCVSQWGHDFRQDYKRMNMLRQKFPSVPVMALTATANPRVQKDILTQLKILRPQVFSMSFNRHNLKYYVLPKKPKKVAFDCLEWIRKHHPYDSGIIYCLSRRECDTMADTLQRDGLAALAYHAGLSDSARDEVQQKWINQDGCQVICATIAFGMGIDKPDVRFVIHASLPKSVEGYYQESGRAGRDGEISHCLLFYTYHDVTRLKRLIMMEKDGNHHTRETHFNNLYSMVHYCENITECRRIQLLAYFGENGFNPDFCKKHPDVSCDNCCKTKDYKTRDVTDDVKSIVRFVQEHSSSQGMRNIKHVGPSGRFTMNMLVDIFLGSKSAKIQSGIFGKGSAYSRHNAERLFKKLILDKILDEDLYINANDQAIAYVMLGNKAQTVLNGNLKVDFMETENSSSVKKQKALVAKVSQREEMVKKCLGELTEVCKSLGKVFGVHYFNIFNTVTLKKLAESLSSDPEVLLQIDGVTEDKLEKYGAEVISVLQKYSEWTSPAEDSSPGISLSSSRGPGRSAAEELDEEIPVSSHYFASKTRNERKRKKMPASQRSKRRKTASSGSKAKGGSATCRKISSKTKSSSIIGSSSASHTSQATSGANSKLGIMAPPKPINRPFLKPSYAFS
Chain of Ferritin light chain (Equus caballus) (P02791 2-175 limits assumed): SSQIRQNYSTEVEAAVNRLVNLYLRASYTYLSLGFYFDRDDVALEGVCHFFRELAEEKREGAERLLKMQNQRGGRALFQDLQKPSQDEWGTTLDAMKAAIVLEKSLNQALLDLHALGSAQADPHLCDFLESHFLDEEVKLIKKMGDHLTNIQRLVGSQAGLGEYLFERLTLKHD

Turning to `CC(C[N+](C)(C)C)OC(N)=O` (centres undefined), in [1], the activity change, negative = inhibition is 0.608% (inactive). For the same compound, the max response in [1] (setting [18]) was -11.2%; in experiment [1] (setting [19]), -6.21%. For the same compound, the result in [2], in experiment [3], in experiment [4], in experiment [11], in experiment [12] and in [14] was inactive. Besides, the compound was called inactive in [15]. Further, the Potency entry in experiment [5], in experiment [6], in [7], in [8], in experiment [9] and in [10] was “inactive” throughout. Also, the Potency result in experiment [13] was “inactive”.
Regarding `O=c1n(CCCN2CCN(c3cccc(Cl)c3)CC2)nc2ccccn12`, the compound was called inactive in [16], in experiment [2], in experiment [3], in [4], in [11] and in experiment [12]. Further, the outcome in [14] and in experiment [15] was inactive. Also, the activity change, negative = inhibition in experiment [1] was 10.8% (inactive) and -2.4% (inactive). The max response was 20.6% and -14.9% in [1] (setting [18]); 37% and -15.6% in experiment [1] (setting [19]). Moreover, the Potency entry in [7], in experiment [8], in [9], in experiment [10] and in experiment [13] was “inactive” in each case.
As for `CC(C)(C)NCC(O)c1ccc(O)c(CO)c1` (centres undefined), the activity change, negative = inhibition in experiment [1] is 0.332% (inactive) and 5.35% (inactive). Moreover, the max response in [1] (setting [18]) was 11.9% and -13.2%; in [1] (setting [19]), 15.4% and -7.47%. In addition, the result in experiment [2], in [3], in [4], in experiment [11], in experiment [12] and in experiment [14] was inactive. Moreover, in [15], the result was inactive. Also, the Potency result in experiment [13] was “inactive”.
Consider `Nc1nc2c(ncn2COCCO)c(=O)[nH]1`, for which the compound was called inactive in experiment [16], in experiment [2], in [3], in [4], in experiment [11] and in experiment [12]. The result in experiment [14] and in experiment [15] was inactive. Also, the Potency entry in experiment [5], in experiment [6], in experiment [7], in [8], in experiment [9] and in experiment [10] was “inactive” each time.
For the compound `O=NN(CCCl)C(=O)NCCCl`, the compound was classed as inactive in [16], in experiment [2], in [3], in [11], in experiment [12] and in experiment [14]. Moreover, in experiment [15], the compound was classed as inactive. The activity change, negative = inhibition in experiment [1] was -2.32% (inactive). For the same compound, the values for the max response in [1] (setting [18]) and in [1] (setting [19]) were -3.08% and -6.13%, respectively. Besides, the Potency result in experiment [5], in experiment [6], in [7], in experiment [9], in experiment [17] and in experiment [10] was “inactive” each time.
In the case of `O=C(O)COCCN1CCN(C(c2ccccc2)c2ccc(Cl)cc2)CC1` (centres undefined), the activity change, negative = inhibition in experiment [1] was 5.98% (inactive). In addition, the max response in [1] (setting [18]) was 4.08%; in experiment [1] (setting [19]) it was 13.6%. In addition, the compound was classed as inactive in experiment [14].
With `Cc1[nH]c(=O)c(C#N)cc1-c1ccc2nccn2c1`, the outcome in experiment [16], in experiment [2], in experiment [3], in [4], in experiment [11] and in experiment [12] was inactive. Further, the call in experiment [14] and in experiment [15] was inactive. Also, the activity change, negative = inhibition in experiment [1] is -1.62% (inactive). Also, the values for the max response in [1] (setting [18]) and in experiment [1] (setting [19]) were 25.3% and 21.7%, respectively. The Potency result in experiment [5], in [6], in experiment [7], in experiment [9] and in experiment [10] was “inactive” in each case.
